Structures are written as SMILES. Several values for one entry are separate records, joined by “and”; a condition that tells them apart may be missing. Equal values may be shown once. Results filed as inconclusive are left out. Where a structure was tested more than once in an assay, its records may differ in their call. Activity calls are given as the source filed them. Calls come from the whole dose curve.
% is set by controls: 0 for no effect and ±100 for the full control effect; potency is the fitted concentration of half-maximal effect.

The nature of this assay: Nuclear factor erythroid 2-related factor 2/antioxidant responsive element (Nrf2/ARE) small molecule agonists: luciferase reporter gene qHTS assay in human keratinocytes (AID 1919969). Note: nearly all actives have a fitted effect of over 35% in size. The note with it: KeratinoSens HaCaT ARE-luciferase, luminescence, 24 h; series mostly up to 92.4 µM; activity, positive = activation: at the top concentration. The text has this: National Center for Advancing Translational Sciences [NCATS]
Division of Preclinical Innovation [DPI]
U.S. Environmental Protection Agency [EPA]
National Institutes of Environmental Health Sciences [NIEHS]
National Toxicology Program [NTP]
U.S. Food and Drug Administration [FDA]
Oxidative stress has been implicated in the pathogenesis of a variety of diseases ranging from cancer to neurodegeneration. The antioxidant response element (ARE) signaling pathway plays an important role in the amelioration of oxidative stress. The KeratinoSens (Givaudan, Switzerland) is an in vitro test method which quantifies luciferase induction as a measure of activation of Keap1-Nrf2-antioxidationt/electrophile response element (ARE) dependant pathway in HaCaT human keratinocytes stably transfected with a selectable plasmid. The KeratinoSens assay is a cell-based assay with a reporter cell line to detect potential skin sensitizers by their ability to induce the Nrf2/ARE-response. The activation of the report gene under culture conditions can be detected by ONE-Glo Luciferase Assay System (Promega, Madison, WI). This cell line has been used to screen the Tox21 10K compound library to identify agonists that induce oxidative stress. The cytotoxicity of the Tox21 compound library against the KS-ARE cell line was tested in parallel by measuring the cell viability using CellTiter- Fluor assay system (Promega, Madison, WI) in the same wells.
HaCaT derived cell line KeratinoSens were dispensed at 1,500 cells/5uL/well in 1536-well white wall/solid bottom plates using a Multidrop Combi (ThermoFisher Scientific, Waltham, MA) dispenser. After the assay plates were incubated at 37 C/5% CO2 for 5 h, 23 nL of compounds dissolved in DMSO, positive controls or DMSO only was transferred to the assay plate by a pintool workstation (Kalypsys, San Diego, CA). The plates were incubated at 37 C/5% CO2 for 23 h, followed by addition of 1uL/well of CellTiter-Fluor reagent into the assay plates using a Flying Reagent Dispenser (Aurora Discovery, San Diego, CA) for cell viability readout that measures cytotoxicity. After 1 h incubation at 37 C/5% CO2 the fluorescence intensity was measured using a ViewLux (PerkinElmer, Shelton, CT) plate reader. Then 4uL/well of One-Glo were added using a Flying Reagent Dispenser. After the plates were incubated at room temperature for 30 min, the luminescence intensity in the assay plates was measured using ViewLux plate reader.
In general terms: A reporter such as luciferase makes a cellular process visible.
On to `COc1ccccc1N`, for which the Potency is 61.1 µM (active) and inactive.
On to `CN(CCO)CCO`, for which the “activity, positive = activation” value was -10.6% (inactive).
As for `CC(C)(O)C(Cl)(Cl)Cl`, the “activity, positive = activation” value was 3.03% [at 42.5 µM] (inactive).
Turning to `CCCCOCCOC(C)=O`, the Potency result was “inactive”.
The same measure, in the same setting: under `Nc1cc(Cl)cc(Cl)c1` stands “inactive”.
For `CCCCCCCCCC(CC)c1ccc(S(=O)(=O)O)cc1` (stereo not given), the Potency entry was “inactive and 21.7 µM (active)”.
In the case of `CC(C)OC(=O)Cc1ccccc1`, the “activity, positive = activation” value was -5.24% (inactive).
Turning to `CC(C)C(C)(N)C#N` (stereo not given), the “activity, positive = activation” value is -4.08% (inactive).
As for `c1ccoc1`, the “activity, positive = activation” value was -3.92% (inactive).
As for `COP(=O)(CCC(=O)NCO)OC`, the “activity, positive = activation” value is -2.17% (inactive).
Regarding `Cc1ccc(OP(=O)(Oc2ccc(C)cc2)Oc2ccc(C)cc2)cc1`, the Potency is 61 µM (active) and inactive.
Regarding `CCOP(=S)(OCC)OP(=S)(OCC)OCC`, the “activity, positive = activation” value is 5.29% (inactive).
Turning to `CCCCCCCCCCCC(=O)O`, the Potency result was “inactive”.
Take `C[C@]12CCC(=O)C=C1CC[C@@H]1[C@@H]2CC[C@@]2(C)[C@H]1CC[C@]2(C)O`: the Potency result was “inactive”.
Turning to `O=C=NC1CCCCC1`, the “activity, positive = activation” value was 16% (inactive).
For the compound `Cc1cccc(C)c1N`, the Potency result was “inactive”.
For `C=CCSSCC=C`, the “activity, positive = activation” value is 4.11% (inactive).
For the compound `CCCCCCCCOC(=O)c1ccccc1C(=O)OCCCCCCCC`, the Potency entry is “inactive”.
Consider `CCCCCCCCn1sccc1=O`, for which the Potency was 612 nM (active) and 641 nM (active).
Regarding `CCN(CC)CCO`, the Potency entry is “inactive”.
On to `CCC(CC)Nc1c([N+](=O)[O-])cc(C)c(C)c1[N+](=O)[O-]`, for which the Potency was 17.5 µM (active) and 48.5 µM (active).
For the compound `CCOP(=O)(OCC)SCCSCC`, the Potency result was “inactive and 68.6 µM (active)”.
Turning to `O=P1(NCCCl)OCCCN1CCCl` (stereo not given), the Potency entry was “inactive”.
As to `COC(=O)c1cncn1C(C)c1ccccc1` (stereo not given), the “activity, positive = activation” value was -0.033% [at 42.5 µM] (inactive).
Same read-out and setting: under `O=[N+]([O-])O[C@H]1CO[C@H]2[C@@H]1OC[C@H]2O[N+](=O)[O-]` stands -4.82% [at 42.5 µM] (inactive).
As to `N#Cc1ccccn1`, the Potency is 63.7 µM (active) and inactive.
On the same count and under the same terms, under `CCOP(=O)(OCC)OCC` stands “inactive”.
With `ClC1=C(Cl)[C@]2(Cl)[C@@H]3[C@@H](Cl)[C@H](Cl)C[C@@H]3[C@@]1(Cl)C2(Cl)Cl`, the “activity, positive = activation” value was -7.56% (inactive).
Turning to `CCCCCCOC(=O)c1ccccc1C(=O)OCCCCCC`, the Potency entry was “inactive”.
Take `C(CCOCC1CO1)COCC1CO1` (stereo not given): the Potency was 30.2 µM (active).
Consider `CCN(CC)C(=O)/C(Cl)=C(\C)OP(=O)(OC)OC`, for which the “activity, positive = activation” value is -0.207% (inactive).
For the compound `OC[C@@H](O)[C@H]1O[C@@H]2O[C@H](C(Cl)(Cl)Cl)O[C@@H]2[C@H]1O`, the “activity, positive = activation” value was -0.585% (inactive).
With `COC(=O)NS(=O)(=O)c1ccc(N)cc1`, the Potency entry is “inactive”.
Consider `COc1ccc(C(O)(c2cncnc2)C2CC2)cc1` (stereo not given), for which the “activity, positive = activation” value was -6.73% (inactive).
For the compound `CCCCN(CC)c1c([N+](=O)[O-])cc(C(F)(F)F)cc1[N+](=O)[O-]`, the Potency was 61.1 µM (active).
On to `N#Cc1cccc(C#N)c1`, for which the Potency entry is “inactive”.
With `CC(C)OC(=O)Nc1cccc(Cl)c1`, the “activity, positive = activation” value was 26.8% (inactive).
As for `[O-][Cl+2]([O-])O`, the Potency result is “inactive”.
Regarding `C1CC2OC2CC1C1CO1` (stereo not given), the Potency entry is “inactive”.
Turning to `Cc1cnc(C2=NC(C)(C(C)C)C(=O)N2)c(C(=O)O)c1` (stereo not given), the “activity, positive = activation” value is 5.16% (inactive).

(Values after PubChem BioAssay (Tox21).)
